Consider six molecules from PubChem BioAssay (Tox21).

A number with no mark means an inactive call. Results filed as inconclusive are left out. Activity calls are given as the source filed them. Unless noted, the call rests on the fitted dose curve; in most records, active means well fitted curve in the direction sought with a large enough effect in the repeat runs; inconclusive means weak or mixed curves; inactive means no such curve, though single readings can be large; an effect the other way counts as inactive or inconclusive.

Assay [1] is described as follows: qHTS assay to identify small molecule agonists of the sonic hedgehog signaling (Shh) pathway (AID 1259368; calls by dose curve;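 further: NIH/3T3-derived 3T3Gli1-Luc cells carrying a stable Gli1-driven firefly luciferase reporter; series mostly up to about 92 µM; nearly all actives have a fitted effect of over 15% in size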). A digest of the protocol:
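Read-out: firefly luciferase luminescence from a Gli1 response element reporter stably integrated in NIH/3T3-derived 3T3Gli1-Luc cells, measured 30 min at room temperature after reagent addition. Compound exposure lasted 24 hr at 37 C, 5% CO2.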

The target of assay [2] is Estrogen receptor beta (Homo sapiens) (UniProt Q92731). As to the kind of experiment: qHTS assay to identify small molecule agonists of the estrogen receptor beta (ER-beta) signaling pathway (AID 1259377; active means well fitted activation curve with a large enough effect in the signal ratio in the repeat runs, not every such curve was filed as active; the % refers to the signal ratio). Put shortly:
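Agonist mode cell assay in GripTite HEK293T cells expressing an ER-beta fusion that drives beta-lactamase from an Upstream Activator Sequence; 16 hr compound exposure at 37C, then 2 h LiveBLAzer B/G FRET substrate at room temperature, fluorescence read-out.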
Background: Quantitative high-throughput screening tests each substance at several concentrations.

Assay [3] shares this target. As to the kind of experiment: qHTS assay to identify small molecule antagonists of the estrogen receptor beta (ER-beta) signaling pathway (AID 1259378; active means well fitted inhibition curve with a large enough effect in the signal ratio in the repeat runs, not every such curve was filed as active; the % refers to the signal ratio). A digest of the protocol: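 ER-beta-UAS-bla HEK293T (GripTite) cells in 2% charcoal-stripped FBS medium were preincubated 6 hr at 37C, dosed with compound, then stimulated with 1 nM E2 (final) for 16 hr; beta-lactamase reporter read by B/G FRET fluorescence after 2 hr substrate loading.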

Assay [4] can be described thus: qHTS assay to identify small molecule agonists of the androgen receptor (AR) signaling pathway in the presence of an antagonist - cell viability counter screen (AID 1259379).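 Further: MDA-kb2 human breast cancer cells carrying an MMTV luciferase reporter; series mostly up to about 92 µM; nearly all actives have a fitted effect of over 25% in size.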 A digest of the protocol: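 Viability counter screen: CellTiter-Fluor fluorescence, measured in the same wells as the luciferase read-out. MDA-kb2 cells, 3,000/well, with nilutamide at 3.0uM final and compounds at 15 concentrations, 16 hr at 37C, 0% CO2.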

Assay [5] can be described thus: qHTS assay to identify small molecule agonists of the estrogen receptor beta (ER-beta) signaling pathway - cell viability counter screen (AID 1259380). Further: nearly all actives have a fitted effect of over 30% in size. A digest of the protocol:
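Luminescence read-out (CellTiter-Glo, 30 min, room temp) taken in the same wells as the beta-lactamase reporter assay; ER-beta-UAS-bla HEK293T cells exposed to DMSO-dissolved compounds for 16 hr at 37C in 2% charcoal-stripped FBS medium.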

Assay [6] can be described thus: qHTS assay to identify small molecule antagonists of the estrogen receptor beta (ER-beta) signaling pathway - cell viability counter screen (AID 1259382). Further: nearly all actives have a fitted effect of over 55% in size. Further: potency means the concentration at half of the fitted maximal effect. Put shortly: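 Luminescent ATP read-out (CellTiter-Glo, 30 min, RT) taken in the same wells as the bla reporter assay. HEK293T ER-beta-UAS-bla cells in 2% charcoal-stripped FBS were exposed to compounds with 1nM E2 for 16 hr at 37C.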

The target in assay [7] is Estrogen receptor (Homo sapiens) (UniProt P03372). Put plainly: qHTS assay to identify small molecule agonists of the estrogen receptor alpha (ER-alpha) signaling pathway in the presence of an antagonist (AID 1259383; calls by dose curve; further: top concentration of the series differs between compounds; nearly all actives have a fitted effect of over 15% in size). Put shortly:
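Luciferase luminescence (ONE-Glo, 30min at room temperature) measured in VM7Luc4E2 cells after 22hr compound exposure at 15 concentrations, with 10.0nM ICI-182,780 final present; cells express endogenous ER-alpha and carry four EREs upstream of luciferase.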

Assay [8] is described as follows: qHTS assay to identify small molecule agonists of the estrogen receptor alpha (ER-alpha) signaling pathway in the presence of an antagonist - cell viability counter screen (AID 1259386).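 Further: series mostly up to about 92 µM; cells exposed to compounds for 22 h at 37 °C before the viability read; nearly all actives have a fitted effect of over 30% in size.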 Put shortly:
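Read-out: CellTiter-Fluor fluorescence after 1hr reagent incubation, measured in the same wells as the luciferase readout. VM7Luc4E2 cells were exposed to 15 compound concentrations with 10.0nM ICI-182,780 for 22hr at 37C.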

The target in assay [9] is Progesterone receptor (Homo sapiens) (UniProt P06401). Put plainly: qHTS assay to identify small molecule agonists of the progesterone receptor (PR) signaling pathway (AID 1346784; calls by dose curve; further: nearly all actives have a fitted effect of over 30% in size). A digest of the protocol:
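Cells (PR-UAS-bla HEK 293T, GripTite) were plated in assay medium containing 2% charcoal-stripped FBS and incubated 6 hr. Test compounds in DMSO were added for 16 hr at 37C. FRET substrate was then loaded for 2 hr at room temperature before fluorescence reading.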

Assay [10] has the same target. As to the kind of experiment: qHTS assay to identify small molecule antagonists of the progesterone receptor (PR) signaling pathway (AID 1346795; active means well fitted inhibition curve with a large enough effect in the signal ratio in the repeat runs, not every such curve was filed as active; the % refers to the signal ratio). A digest of the protocol:
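Antagonist mode: compounds tested against 1 nM (final) promegestone stimulation in HEK293T cells expressing PR-UAS-bla reporter, 16 hr at 37C, 5% CO2; beta-lactamase activity detected via B/G FRET substrate after 2 hr at room temperature.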

Assay [11] can be described thus: qHTS assay to identify small molecule antagonists of the progesterone receptor (PR) signaling pathway - cell viability counter screen (AID 1346798). Further: series mostly up to about 92 µM; nearly all actives have a fitted effect of over 50% in size. Put shortly:
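Counter screen for cytotoxicity: viability of PR-UAS-bla HEK293T cells was measured with CellTiter-Glo luminescence following 16 hr compound exposure in the presence of R5020.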

A short description of assay [12]: qHTS assay to identify small molecule agonists of the progesterone receptor (PR) signaling pathway - cell viability counter screen (AID 1346799; calls by dose curve; further: nearly all actives have a fitted effect of over 45% in size; further: potency means the concentration at half of the fitted maximal effect). A digest of the protocol:
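Cells (PR-UAS-bla HEK293T) are plated at 3,000/well in 2% charcoal-stripped FBS medium, rested 6 hr, dosed and incubated 16 hr at 37C. CellTiter-Glo is then added and luminescence measured after 30 min at room temperature.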

Assay [13] in a line: qHTS assay to identify small molecule antagonists of the TGF-beta/Smad signaling pathway - cell viability counter screen (AID 1346824). Further: nearly all actives have a fitted effect of over 50% in size. Put shortly:
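SBE-bla HEK 293T cells were plated overnight at 37 C, then given compounds in DMSO plus TGF-beta1 (added as 0.25 ng/mL solution) for 5 hr. After the bla read, CellTiter-Glo was added to the same wells and luminescence read after 30 min at room temperature.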

A short description of assay [14]: qHTS assay to identify small molecule agonists of the TGF-beta/Smad signaling pathway (AID 1346859; active means well fitted activation curve with a large enough effect in the signal ratio in the repeat runs, not every such curve was filed as active; the % refers to the signal ratio; further: series mostly up to about 77 µM). Put shortly:
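Reporter line: HEK 293T with stably integrated SBE-controlled beta-lactamase. Compound exposure lasts 5 hr at 37 C and 5% CO2; substrate loading follows for 2 hr at room temperature, with emission read at 460 and 530 nm.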

The nature of assay [15]: qHTS assay to identify small molecule antagonists of the sonic hedgehog signaling (Shh) pathway (AID 1259369; calls by dose curve; further: nearly all actives have a fitted effect of over 45% in size). Put shortly:
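Luminescence readout: firefly Luc under Gli1 response element in 3T3Gli1-Luc cells (NIH/3T3 clone). Antagonist mode, stimulation by conditioned medium; compound exposure 24hr at 37 C, 5% CO2.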

For assay [16], the target named is Thyrotropin receptor (Homo sapiens) (UniProt P16473). Put plainly: qHTS assay to identify small molecule antagonists of the thyroid stimulating hormone receptor (TSHR) signaling pathway (AID 1259385; calls by dose curve; further: nearly all actives have a fitted effect of over 20% in size). A digest of the protocol:
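TSHR-HEK293 cells were plated and held 18 h at 37C/5% CO2, then given compound plus Ro20-1724 and stimulated with TSH at 1.5 ng/mL final. After 30 min at room temperature, cAMP was detected with cAMP-d2/anti-cAMP-cryptate (1 h) by fluorescence.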

Assay [17] deals with Thyrotropin-releasing hormone receptor (Homo sapiens) (UniProt P34981). As to the kind of experiment: qHTS assay to identify small molecule antagonists of the thyrotropin-releasing hormone receptor (TRHR) signaling pathway (AID 1346877; active means well fitted inhibition curve with a large enough effect in the repeat runs, not every such curve was filed as active; further: series mostly up to about 51 µM). A digest of the protocol: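 HEK293/TRHR cells, 18 h, 37 °C; Ca2+ dye 2 h; cpd 5 min RT; TRH 1 nM final; fluorescence read 3 min, 1 s intervals; 15 concs, triplicate.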

Assay [18] is described as follows: qHTS assay to identify small molecule agonists of the TGF-beta/Smad signaling pathway - cell viability counter screen (AID 1346829). Further: top concentration of the series differs between compounds; nearly all actives have a fitted effect of over 45% in size. Put shortly: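 In parallel with the Smad reporter read, viability of HEK 293T cells stably carrying SBE-bla is quantified by ATP luminescence following 5 hr compound treatment.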
Assay [19] is described as follows: qHTS assay to identify small molecule agonists or antagonists of the thyroid stimulating hormone receptor (TSHR) signaling pathway - wild type cell line counter screen (AID 1259384; calls by dose curve). Put shortly:
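Wild-type HEK293 cells were plated 18 h at 37 C/5% CO2, pin-dosed with compound plus Ro20-1724 medium, held 30 min at room temperature, then given cAMP-d2 and anti-cAMP-cryptate; fluorescence was read after 1 h. Fifteen concentrations, triplicate.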

Sequence of Progesterone receptor (Homo sapiens) (P06401 whole entry, looked up): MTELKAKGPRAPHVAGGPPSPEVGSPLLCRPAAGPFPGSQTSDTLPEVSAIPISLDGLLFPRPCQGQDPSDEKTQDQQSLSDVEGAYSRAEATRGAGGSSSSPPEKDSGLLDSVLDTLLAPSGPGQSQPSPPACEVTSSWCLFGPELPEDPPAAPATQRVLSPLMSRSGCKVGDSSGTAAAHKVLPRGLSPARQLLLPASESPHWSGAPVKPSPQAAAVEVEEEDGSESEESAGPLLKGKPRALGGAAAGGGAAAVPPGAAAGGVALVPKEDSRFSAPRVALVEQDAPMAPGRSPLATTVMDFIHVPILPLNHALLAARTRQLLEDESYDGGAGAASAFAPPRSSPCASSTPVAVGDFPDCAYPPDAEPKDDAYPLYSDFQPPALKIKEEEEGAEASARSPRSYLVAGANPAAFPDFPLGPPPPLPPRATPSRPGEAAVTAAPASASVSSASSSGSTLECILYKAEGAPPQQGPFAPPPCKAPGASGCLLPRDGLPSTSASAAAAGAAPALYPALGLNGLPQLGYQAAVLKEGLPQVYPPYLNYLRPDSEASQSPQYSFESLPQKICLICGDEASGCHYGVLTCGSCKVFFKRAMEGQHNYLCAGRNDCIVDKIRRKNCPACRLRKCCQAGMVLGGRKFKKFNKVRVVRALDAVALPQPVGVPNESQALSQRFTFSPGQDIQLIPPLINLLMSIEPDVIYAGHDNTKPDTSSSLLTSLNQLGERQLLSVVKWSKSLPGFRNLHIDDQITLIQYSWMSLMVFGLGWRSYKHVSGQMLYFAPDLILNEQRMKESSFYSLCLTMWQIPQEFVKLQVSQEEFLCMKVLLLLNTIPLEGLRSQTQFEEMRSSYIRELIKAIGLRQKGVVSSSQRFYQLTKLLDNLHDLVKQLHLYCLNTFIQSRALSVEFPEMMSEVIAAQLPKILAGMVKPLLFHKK
Sequence of Thyrotropin receptor (Homo sapiens) (P16473 whole entry, looked up): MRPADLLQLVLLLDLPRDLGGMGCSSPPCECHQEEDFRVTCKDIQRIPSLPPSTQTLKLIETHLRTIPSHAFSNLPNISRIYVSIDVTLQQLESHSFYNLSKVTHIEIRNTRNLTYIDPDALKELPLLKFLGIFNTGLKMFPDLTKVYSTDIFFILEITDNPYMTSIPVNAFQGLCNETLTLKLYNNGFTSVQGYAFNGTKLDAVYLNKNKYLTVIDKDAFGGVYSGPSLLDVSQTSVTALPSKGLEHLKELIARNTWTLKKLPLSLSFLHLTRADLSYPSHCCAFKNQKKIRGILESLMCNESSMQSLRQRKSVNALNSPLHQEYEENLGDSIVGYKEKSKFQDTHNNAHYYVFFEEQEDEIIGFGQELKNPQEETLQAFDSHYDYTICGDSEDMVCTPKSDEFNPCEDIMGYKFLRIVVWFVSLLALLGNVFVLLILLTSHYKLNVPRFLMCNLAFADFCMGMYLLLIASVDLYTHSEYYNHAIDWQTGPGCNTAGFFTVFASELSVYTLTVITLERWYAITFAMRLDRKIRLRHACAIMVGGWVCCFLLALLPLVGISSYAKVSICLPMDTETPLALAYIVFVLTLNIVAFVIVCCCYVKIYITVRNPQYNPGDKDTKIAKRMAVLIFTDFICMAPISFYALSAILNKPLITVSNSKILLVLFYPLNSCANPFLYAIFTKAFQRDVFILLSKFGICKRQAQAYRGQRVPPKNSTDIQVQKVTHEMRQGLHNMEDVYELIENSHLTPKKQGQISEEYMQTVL
Sequence of Thyrotropin-releasing hormone receptor (Homo sapiens) (P34981 whole entry, looked up): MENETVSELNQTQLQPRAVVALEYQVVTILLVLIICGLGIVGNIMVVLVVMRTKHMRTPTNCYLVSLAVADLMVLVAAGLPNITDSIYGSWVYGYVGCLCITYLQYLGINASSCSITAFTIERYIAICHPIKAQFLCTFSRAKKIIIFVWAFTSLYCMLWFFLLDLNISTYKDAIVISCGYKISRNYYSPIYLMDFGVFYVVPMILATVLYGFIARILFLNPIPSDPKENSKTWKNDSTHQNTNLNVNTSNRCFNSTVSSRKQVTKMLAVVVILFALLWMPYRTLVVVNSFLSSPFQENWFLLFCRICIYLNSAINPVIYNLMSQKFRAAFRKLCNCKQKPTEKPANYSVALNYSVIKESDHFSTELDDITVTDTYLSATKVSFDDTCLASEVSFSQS
Sequence of Estrogen receptor beta (Homo sapiens) (Q92731 whole entry, looked up, the tested form may be a part): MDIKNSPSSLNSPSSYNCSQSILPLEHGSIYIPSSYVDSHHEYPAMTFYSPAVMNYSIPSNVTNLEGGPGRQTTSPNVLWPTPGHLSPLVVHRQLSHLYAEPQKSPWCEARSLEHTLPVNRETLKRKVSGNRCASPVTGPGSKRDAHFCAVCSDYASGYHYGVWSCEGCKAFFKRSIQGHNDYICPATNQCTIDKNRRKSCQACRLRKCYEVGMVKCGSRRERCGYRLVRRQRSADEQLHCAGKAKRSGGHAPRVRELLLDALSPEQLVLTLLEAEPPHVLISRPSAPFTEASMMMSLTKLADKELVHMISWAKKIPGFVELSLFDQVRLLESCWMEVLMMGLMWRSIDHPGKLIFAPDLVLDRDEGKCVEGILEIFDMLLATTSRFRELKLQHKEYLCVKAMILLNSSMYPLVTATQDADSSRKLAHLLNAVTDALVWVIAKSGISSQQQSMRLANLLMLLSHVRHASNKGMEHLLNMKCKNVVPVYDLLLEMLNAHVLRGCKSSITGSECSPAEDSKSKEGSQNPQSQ
Sequence of Estrogen receptor (Homo sapiens) (P03372 whole entry, looked up): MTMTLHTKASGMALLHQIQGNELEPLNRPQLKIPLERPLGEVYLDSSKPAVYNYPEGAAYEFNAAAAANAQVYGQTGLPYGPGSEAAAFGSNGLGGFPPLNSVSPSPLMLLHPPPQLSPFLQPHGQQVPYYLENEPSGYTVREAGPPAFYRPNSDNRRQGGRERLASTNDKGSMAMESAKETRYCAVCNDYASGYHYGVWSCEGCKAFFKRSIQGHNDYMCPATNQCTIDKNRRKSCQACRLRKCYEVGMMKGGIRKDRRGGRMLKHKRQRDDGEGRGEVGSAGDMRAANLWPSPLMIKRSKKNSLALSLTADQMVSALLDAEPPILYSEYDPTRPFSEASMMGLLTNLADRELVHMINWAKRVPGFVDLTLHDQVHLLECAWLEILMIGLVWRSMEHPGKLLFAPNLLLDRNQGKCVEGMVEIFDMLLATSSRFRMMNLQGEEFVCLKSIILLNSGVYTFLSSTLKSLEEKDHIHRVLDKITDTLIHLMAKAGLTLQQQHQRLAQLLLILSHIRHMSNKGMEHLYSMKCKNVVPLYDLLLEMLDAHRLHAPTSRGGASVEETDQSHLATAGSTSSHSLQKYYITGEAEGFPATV

Consider `CCCCCCCCS`, for which the Potency entry in assay [1], in assay [2], in assay [3], in assay [4], in assay [5] and in assay [6] was “inactive” in each case. Also, the Potency entry in assay [7], in assay [8], in [9], in [10], in assay [11] and in [12] was “inactive” in each case. In addition, the molecule was classed as inactive in [13] and in assay [14].

With `CC(C)CC(C)(C)C`, the Potency result in assay [1], in assay [15], in assay [4], in [7], in assay [16] and in [8] was “inactive” in each case. The Potency result in [9] and in assay [11] was “inactive” each time. Also, the Potency in assay [6] and in assay [12] was 31.8 µM (active) each time. Also, the result in assay [13], in assay [14] and in assay [17] was inactive.

As for `O=C(O)c1cccnc1Nc1cccc(C(F)(F)F)c1`, the Potency result in assay [1], in [15], in assay [4], in assay [7], in assay [8] and in [9] was “inactive” throughout. The molecule was classed as inactive in assay [13], in [18], in [14] and in assay [17].

With `O=P(c1ccccc1)(c1ccccc1)c1ccccc1`, the Potency entry in [1], in [15], in assay [4], in assay [6], in assay [7] and in assay [16] was “inactive” in each case. Further, the Potency result in assay [8], in assay [9], in assay [10] and in [12] was “inactive” in each case. In addition, the result in [19], in assay [13], in assay [18], in assay [14] and in [17] was inactive.

As to `NC(=O)c1cc[n+](CC2=C(C(=O)[O-])N3C(=O)[C@@H](NC(=O)Cc4cccs4)[C@H]3SC2)cc1`, the Potency entry in [1], in assay [2], in assay [3], in [4], in assay [5] and in assay [6] was “inactive” each time. The Potency entry in assay [7], in assay [16], in [8], in [9], in assay [10] and in [11] was “inactive” throughout. Besides, in [12], the Potency entry was “inactive”. In addition, the outcome in assay [13], in [18] and in assay [14] was inactive.

As for `O=C(O)COCC(=O)O`, the Potency entry in assay [1], in [15], in assay [5], in [6], in assay [16] and in assay [8] was “inactive” in each case. For the same molecule, the Potency result in assay [9], in assay [10] and in [11] was “inactive” each time. Further, the molecule was classed as inactive in [19], in assay [13], in [18], in assay [14] and in [17].
